We go through 7 compounds from PubChem BioAssay (NCI).

This is part of a sample that, as a whole, favours compounds with a hit. Of some 83,000 tested, about 20% had one in any assay.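 48-hour exposure, single concentration, 96-well plates; percent growth endpoint where 0 means no net growth. Active: below 10.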 A number with no mark means an inactive call. Activity calls are given as the source filed them.

Some test systems named below: NCI-H226 lung; NCI-H322M lung; HOP-62 NSCLC; NCI-H460 lung; HOP-92 NSCLC; NCI-H522 lung; A549/ATCC NSCLC; 786-0 renal; COLO 205 colon; DU-145 prostate; K-562 leukemia; MALME-3M melanoma; MDA-MB-231 breast; RXF 393 renal; SF-268 CNS; SF-295 CNS; SF-539 CNS; UACC-257 melanoma; M14 melanoma; HCT-15 colon.
What all share (test): NCI-60 one-dose screen, 48 h (100 = growth as untreated, 0 = no growth, -100 = all killed)
Common to all, as to settings: 10 µM unless noted

As for `COc1ccc(C(=O)/C=C/c2ccc(Oc3nc(NCCO)nc(N4CCOCC4)n3)c(OC)c2)cc1`, the growth with NCI-H226 lung was 92.9%; in the assay on NCI-H322M lung it was 96.6%; in the assay on HOP-62 NSCLC it was 106%; in the assay on NCI-H460 lung, 79.8%; with HOP-92 NSCLC, 104%; with NCI-H522 lung, 66.4%. Besides, the growth is 103% in the assay on A549/ATCC NSCLC; 100% with 786-0 renal; 114% in the assay with COLO 205 colon; 95% in the assay with DU-145 prostate; 6.9% (active) with K-562 leukemia; 84.7% in the assay on MALME-3M melanoma. Moreover, the growth with MDA-MB-231 breast is 85.3%; with RXF 393 renal it was 108%; in the assay on SF-268 CNS it was 85.5%; in the assay with SF-295 CNS it was 104%; in the assay with SF-539 CNS, 82.5%; with UACC-257 melanoma, 89.9%. In addition, the growth was 86.8% with M14 melanoma and 36.2% in the assay with HCT-15 colon.
As to `O=c1[nH]c2ccc(Cl)cc2cc1CSc1ccccc1Nc1nccc(-c2ccc(Cl)cc2)n1`, the growth with NCI-H226 lung is 115%; in the assay on NCI-H322M lung, 101%; with HOP-62 NSCLC it was 101%; with NCI-H460 lung, 95.3%; with HOP-92 NSCLC, 87.6%; in the assay on NCI-H522 lung, 97.3%. Also, the growth in the assay on A549/ATCC NSCLC was 86.4%; in the assay with 786-0 renal, 93.6%; with COLO 205 colon, 116%; in the assay with DU-145 prostate, 94.5%; with K-562 leukemia it was 71.6%; with MALME-3M melanoma it was 90.4%. Also, the growth was 94.3% in the assay with MDA-MB-231 breast; 84.7% with RXF 393 renal; 81.5% in the assay on SF-268 CNS; 96.3% in the assay with SF-295 CNS; 89.1% with SF-539 CNS; 100% in the assay with UACC-257 melanoma. The growth in the assay with M14 melanoma is 102%; with HCT-15 colon, 91.5%.
As to `CN1CCN(Cc2ccc(NC(=O)c3cncc(C#Cc4cnc5ccc(N6CCSCC6)nn45)c3)cc2C(F)(F)F)CC1`, the growth in the assay with NCI-H226 lung was -24.7% (active); in the assay on NCI-H322M lung, -23.9% (active); with HOP-62 NSCLC, -31.1% (active); in the assay with NCI-H460 lung it was -46.6% (active); with HOP-92 NSCLC, -48.6% (active); with NCI-H522 lung, -75.4% (active). Further, the growth is -24.5% (active) in the assay with A549/ATCC NSCLC; -77.7% (active) in the assay with 786-0 renal; -87.9% (active) in the assay on COLO 205 colon; -83.2% (active) in the assay with DU-145 prostate; -16.2% (active) in the assay with K-562 leukemia; -62.6% (active) with MALME-3M melanoma. For the same compound, the growth with MDA-MB-231 breast was -38.4% (active); with RXF 393 renal, -87.3% (active); with SF-268 CNS it was -52.9% (active); with SF-295 CNS it was -36.2% (active); with SF-539 CNS it was -94.2% (active); with UACC-257 melanoma it was 31.1%. Besides, the results for the growth in the assay with M14 melanoma and with HCT-15 colon were -81.6% (active) and -38.9% (active), respectively.
As for `Cn1ccnc1C(=O)/C=C/c1ccc(NC(=O)Nc2ccc(F)cc2)cc1`, the growth in the assay with NCI-H226 lung was 63.3%; with NCI-H322M lung, 49.5%; in the assay on HOP-62 NSCLC, 31%; in the assay on NCI-H460 lung it was 7.07% (active); in the assay with HOP-92 NSCLC, 78.2%; in the assay with NCI-H522 lung it was 14.7%. The growth in the assay with A549/ATCC NSCLC is 36.4%; in the assay on 786-0 renal, 27.3%; in the assay with COLO 205 colon it was 49.5%; with DU-145 prostate it was 35.1%; in the assay with K-562 leukemia, 9.78% (active); in the assay on MALME-3M melanoma, 69%. Besides, the growth is 28.8% in the assay with MDA-MB-231 breast; 19.4% with RXF 393 renal; 55.6% in the assay with SF-268 CNS; 23.3% with SF-295 CNS; -15.6% (active) in the assay on SF-539 CNS; 85.6% in the assay with UACC-257 melanoma. Also, the growth in the assay with M14 melanoma was 45.1%; in the assay with HCT-15 colon, 21%.
As to `C[C@@H]1CN(c2ccc3ncc(C#Cc4cncc(C(=O)Nc5ccc(CN6CCN(C)CC6)c(C(F)(F)F)c5)c4)n3n2)C[C@H](C)O1`, the growth in the assay with NCI-H226 lung was -48.8% (active); in the assay on NCI-H322M lung, -19.4% (active); with HOP-62 NSCLC it was -30.1% (active); in the assay on NCI-H460 lung, -77.7% (active); in the assay with HOP-92 NSCLC, -44.4% (active); in the assay on NCI-H522 lung, -78.8% (active). In addition, the growth was -82.5% (active) in the assay on A549/ATCC NSCLC; -74.8% (active) in the assay with 786-0 renal; -76.8% (active) with COLO 205 colon; -97.5% (active) in the assay with DU-145 prostate; -11.8% (active) with K-562 leukemia; -68.9% (active) in the assay with MALME-3M melanoma. Besides, the growth is -24.9% (active) in the assay with MDA-MB-231 breast; -92.1% (active) in the assay on RXF 393 renal; -60.3% (active) in the assay on SF-268 CNS; 0.595% (active) in the assay on SF-295 CNS; -96.1% (active) with SF-539 CNS; -19.1% (active) with UACC-257 melanoma. In addition, the growth in the assay with M14 melanoma is -76.3% (active); in the assay on HCT-15 colon, -17.2% (active).
On to `OC1CCN(CCCOc2c3ccccc3nc3c2oc2ccccc23)CC1`, for which the growth with NCI-H226 lung is -31.2% (active); in the assay on NCI-H322M lung it was -17% (active); in the assay with HOP-62 NSCLC, 5.52% (active); in the assay on NCI-H460 lung it was 0.894% (active); in the assay with HOP-92 NSCLC, -11.8% (active); with NCI-H522 lung, -48.6% (active). Moreover, the growth in the assay on A549/ATCC NSCLC was -12.2% (active); in the assay on 786-0 renal, 7.21% (active); in the assay with COLO 205 colon, -63.8% (active); in the assay on DU-145 prostate, 1.33% (active); with K-562 leukemia it was 6.75% (active); in the assay with MALME-3M melanoma, -32.6% (active). Also, the growth in the assay on MDA-MB-231 breast is -31.5% (active); in the assay with RXF 393 renal, -43.1% (active); with SF-268 CNS, 2.44% (active); in the assay with SF-295 CNS, -14.7% (active); with SF-539 CNS it was -12.5% (active); with UACC-257 melanoma it was -17.7% (active). Also, the growth was -71.8% (active) in the assay on M14 melanoma and -8.3% (active) with HCT-15 colon.
In the case of `O=C1c2c(c3c4cc(Br)ccc4[nH]c3c3ccc4ccccc4c23)C(=O)N1CCO`, the growth in the assay with NCI-H226 lung is 88.9%; with NCI-H322M lung, 96.8%; in the assay on HOP-62 NSCLC, 96.3%; with NCI-H460 lung, 62.5%; with HOP-92 NSCLC, 103%; with NCI-H522 lung it was 76.5%. Besides, the growth is 91.7% in the assay with A549/ATCC NSCLC; 100% in the assay with 786-0 renal; 92% in the assay on COLO 205 colon; 103% in the assay with DU-145 prostate; 71.6% in the assay on K-562 leukemia; 103% in the assay on MALME-3M melanoma. The growth with MDA-MB-231 breast was 75.3%; with RXF 393 renal it was 107%; in the assay on SF-268 CNS, 105%; in the assay on SF-295 CNS it was 91.8%; in the assay with SF-539 CNS, 90.9%; in the assay with UACC-257 melanoma it was 97.4%. Besides, the growth is 103% in the assay with M14 melanoma and 72.8% in the assay with HCT-15 colon.
